# This is a sample that favours compounds with a hit; in the whole collection about 2.7% have one here.
# GLP1R ag = qHTS of GLP-1 Receptor Agonists; Potency, µM (highest dose often 45.6 µM), without a hit: at the highest dose activation, hits mostly activators; HEK293 GLP-1R CRE-luciferase, luminescence, 4-6 h; cells express a hypersensitive GLP-1R form; 380,000 compounds, 0.007% hits; note: % of control where 0% means no effect
# TrxR1 substrate = qHTS Assay for Substrates of Mammalian Selenoprotein Thioredoxin Reductase 1 (TrxR1): qHTS. Thioredoxin reductase 1, cytoplasmic (Rattus norvegicus), O89049. purified TrxR1 substrate turnover, NADPH consumption readout. Potency, µM (titrated, usually from 114 µM), for the others: top-dose activity change, negative = substrate turnover. 390,000 compounds, 0.01% hits. AID 588456, 2011; note: % is set by controls: 0 for no effect and ±100 for the full control effect; nearly all actives have a fitted effect of over 50% in size
#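 Rat TrxR1, dispensed at 90 nM, was prereduced with 400 uM NADPH (final) for 5 min at ~22 deg C, then incubated with compound 15 min before 400 uM selenite. A first-read NADPH fluorescence drop versus no-compound background flagged substrates.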
# GLP1R inv ag = qHTS of GLP-1 Receptor Inverse Agonists (Inhibition Mode); HEK293 GLP-1R CRE-luciferase, luminescence, 24 h; GLP-1R form is constitutively active; Potency, µM (titrated, usually from 38.3 µM), inactives show at the highest dose activity change, negative = inhibition, most hits filed as inhibitors; 410,000 compounds, 1.6% hits; AID 624417, 2012; note: % is set by controls: 0 for no effect and ±100 for the full control effect; nearly all actives have a fitted effect of over 55% in size
#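 qHTS in 1536-well format: reporter HEK293 cells expressing constitutive GLP-1R activity in DMEM + 10% Nu serum, 24 hr with compounds at 37 deg C, luminescence read after 12 min with detection reagent.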
# rTrxR1 inhibitor = qHTS Assay for Inhibitors of Mammalian Selenoprotein Thioredoxin Reductase 1 (TrxR1): qHTS; 390,000 compounds, 1% hits; recombinant rTrxR1, NADPH fluorescence consumption, selenite substrate; Thioredoxin reductase 1, cytoplasmic (Rattus norvegicus), O89049; Potency, µM (titrated, usually from 114 µM), inactives show at the top dose activity change, negative = inhibition, most hits filed as inhibitors; note: % is set by controls: 0 for no effect and ±100 for the full control effect; nearly all actives have a fitted effect of over 65% in size
#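 Rat TrxR1 (90 nM in the dispensed reagent) was pre-reduced with 400 uM NADPH for 5 min at room temperature, then incubated with compound for 15 min. After 400 uM selenite was added, NADPH fluorescence (Ex 340/Em 450 nm) was followed for 8 min.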
# IDH1 R132H inh = qHTS for Inhibitors of mutant isocitrate dehydrogenase 1 (IDH1): qHTS; Isocitrate dehydrogenase [NADP] cytoplasmic (Homo sapiens), O75874; IDH1-R132H enzyme, NADPH consumption, diaphorase/resazurin fluorescence; Potency, µM (series often up to 76.6 µM), inactives show at the top dose activity change, negative = inhibition, hits mostly inhibitors; 390,000 compounds, 0.093% hits; AID 602179, 2012; note: % is set by controls: 0 for no effect and ±100 for the full control effect; nearly all actives have a fitted effect of over 65% in size
# Target sequence (O75874 whole entry R132H, stated change not applied): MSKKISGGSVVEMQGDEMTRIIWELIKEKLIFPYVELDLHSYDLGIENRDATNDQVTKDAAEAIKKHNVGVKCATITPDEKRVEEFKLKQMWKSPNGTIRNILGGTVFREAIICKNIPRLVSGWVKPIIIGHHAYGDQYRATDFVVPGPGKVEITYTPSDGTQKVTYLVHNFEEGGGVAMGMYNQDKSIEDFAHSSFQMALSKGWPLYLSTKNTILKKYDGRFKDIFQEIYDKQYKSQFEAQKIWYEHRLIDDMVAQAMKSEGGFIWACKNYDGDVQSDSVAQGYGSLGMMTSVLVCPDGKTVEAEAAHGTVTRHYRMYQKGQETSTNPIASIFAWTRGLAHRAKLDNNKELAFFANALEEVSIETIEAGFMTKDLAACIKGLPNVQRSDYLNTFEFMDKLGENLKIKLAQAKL
#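 IDH1-R132H (0.5 ug/mL) preincubated 30 min with compound, then NADPH (0.016 mM) and alpha-KG (2 mM) added; 80 min at RT, pH 7.5. Remaining NADPH coupled via diaphorase/resazurin to fluorescence (540/590 nm); concentration-response curves normalized to no-enzyme control.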
# HEK293 tox = qHTS of GLP-1 Receptor Inverse Agonists: Cytotox Screen; HEK293 cAMP-luciferase reporter cells, luminescence, 24 h; Potency, µM (series often up to 38.3 µM), inactives show at the highest dose activity change, negative = inhibition, hits mostly inhibitors; 410,000 compounds, 0.13% hits;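 note: loss of luciferase light is scored as toxicity; % is set by controls: 0 for no effect and ±100 for the full control effect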
#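 Cells in DMEM/10% Nu serum/1% pen-strep, 1536-well format. Pre-incubated 12 h, dosed with 23 nL compound, incubated a further 24 h. Luciferase detection, 12 min at room temp, luminescence.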
# * hit, by the source's call; ? = inconclusive; / = no result shown; [ ] = remark or other dose. Calls come from the whole dose curve; as a rule, active = well fitted curve in the direction sought with a large enough effect; inconclusive = small, poorly fitted or top-dose-only effect, or another doubt; inactive = no such curve, though single readings can be large; an effect the other way counts as inactive or inconclusive. Potency is the fitted concentration of half-maximal effect.
SMILES,GLP1R ag,TrxR1 substrate,GLP1R inv ag,rTrxR1 inhibitor,IDH1 R132H inh,HEK293 tox
C[C@@H]1CC=C[C@H]2[C@H]1C(=O)N(Cc1ccccc1)[C@H]2c1cccc([N+](=O)[O-])c1,1.5%,5.0%,7.08µM*,8.7%,7.3%,1.9%
O=C(NC1CC(=O)N(c2ccc(Cl)cc2)C1)c1ccc2c(c1)OCO2 (configuration not stated),/,-3.8%[57.1 µM],3.0%,7.2%[57.1 µM],14.4%,10.2%
CCOc1cccc(C(=O)N(Cc2ccc(C)o2)C2CCS(=O)(=O)C2)c1 (configuration not stated),/,0.3%,-3.7%,3.1%,/,-1.1%
CN1CC=C2C(C#N)=C(N)C(C#N)(C#N)[C@H](c3cccs3)[C@H]2C1,-31.2%,8.8%,?,?,3.2%,28.1%
COc1ccccc1NC(=O)Cn1c(C)cc(C)c(C#N)c1=O,-0.9%,-0.8%[57.1 µM],2.6%,14.2%[57.1 µM],-2.7%,2.3%
Cc1ccc(Sc2ccc(NC(=O)CCN3C(=O)NC4(CCCC4)C3=O)cc2)c(C)c1,8.6%,-5.1%,11.2µM*,25.5%,3.1%,-24.5%
Clc1ccc(Cn2c(-c3cccnc3Cl)nc3ccccc32)c(Cl)c1,5.3%,2.4%,10µM*,4.0%,2.8%,-12.7%
c1ccc(OCCn2c(-c3ccco3)nc3ccccc32)cc1,11.6%,13.1%,4.3%,14.1µM*,9.8%,13.5%
Cc1cccc(NC(=O)c2cnc3sc(N4CCCC4)nn3c2=O)c1C,/,2.9%[57.1 µM],10.5%,13.5%[57.1 µM],17.1%,-2.2%
COc1cc(CN2CCC(CO)(Cc3cccc(C(F)(F)F)c3)CC2)ccc1F,-1.0%,-6.2%,3.16µM*,-12.9%,5.1%,?
CCN(CC)CCCNC(=O)c1cc(-c2ccc(O)cc2)on1,-0.4%,-2.4%[57.1 µM],14.2%,7.5%[57.1 µM],-6.6%,2.4%
C=CCNc1oc(-c2ccco2)nc1S(=O)(=O)c1ccccc1,22.8%,1.7%,-4.0%,44.7µM*,0.9%,9.2%
CN(Cc1ccccc1)C(=O)CN1CCN(S(=O)(=O)c2ccc(Cl)c(Cl)c2)CC1,10.9%,1.1%,?,3.5%,1.3%,-1.2%
CN(C)C(=O)CCc1nc2sc3c(c2c(=O)[nH]1)CCCC3,0.0%,-1.0%,2.0%,-2.8%,1.2%,-11.8%
Cc1cc(C(=O)NNc2c(Cl)cccc2Cl)no1,0.7%,0.6%,2.51µM*,8.2%,0.2%,-23.1%
CCN(CC)c1ccc(N=Nc2nn(C)c(C)c2[N+](=O)[O-])cc1,18.1%,-7.5%,6.4%,-5.9%,5.1%,4.47µM*
Clc1ccc(Cn2c3c(c4ccccc42)CCc2cc4ccccc4nc2-3)cc1,/,60.3%,/,?,/,/
Cc1cc(C)n(-c2nc3ccccc3nc2Nc2ccc(Cl)cc2Cl)n1,/,1.4%,10.3%,19.6%,-5.4%,3.0%
CCOc1ccc(CNC(=O)C2CCN(C(=O)c3sccc3-n3cccc3)CC2)cc1,/,-1.2%,2.2%,3.5%,/,5.7%
CC1(C(=O)NCc2cccs2)Cc2c(-c3ccccc3)ccnc2O1 (configuration not stated),7.6%,/,4.47µM*,/,/,?
Cc1ccc2c(c1)N(C(=O)N1CCC(C(=O)NCc3ccccc3F)CC1)CC(C)O2 (configuration not stated),/,-1.0%,6.1%,13.9%[11.4 µM],10.7%,-27.8%
COc1ccc2ncc3c(-c4ccc(C)c(C)c4)nn(CC(=O)NC4CCCCC4)c3c2c1,/,-1.5%[57.1 µM],8.8%,11.8%[57.1 µM],-2.1%,-2.9%
Cc1c(Cl)c([N+](=O)[O-])nn1Cc1ccc(C(=O)N/N=C\c2cccc(Br)c2)o1,-4.9%,7.4%[57.1 µM],10µM*,9.5%[57.1 µM],10.4%,-14.7%
O=C(CN1CCN(c2ccc(Cl)cc2)CC1)Nc1ccc(F)cc1,-0.2%,-10.0%[57.1 µM],?,-25.7%[57.1 µM],-3.0%,5.0%
Cc1ccc(CSc2nc3ccccc3c(=O)n2Cc2ccco2)cc1,0.6%,7.6%[57.1 µM],?,-18.3%,2.2%,16.6%
SMILES,GLP1R ag,TrxR1 substrate,GLP1R inv ag,rTrxR1 inhibitor,IDH1 R132H inh,HEK293 tox
COC(=O)c1ccccc1-c1ccc(/C=N/Nc2nc(N3CCCC3)nc(N3CCCC3)n2)o1,7.5%,65.1%,10µM*,10.0%[57.1 µM],0.6%,?
CCOC(=O)C1C(=O)C=C(c2ccccc2)CC1c1ccccc1 (configuration not stated),23.6%,4.9%[57.1 µM],?,-3.1%[2.29 µM],1.7%,2.6%
FC(F)(F)COc1cc(-c2nnc(SCc3ccccc3)n2Cc2ccco2)cc(OCC(F)(F)F)n1,13.0%,-8.2%,10µM*,8.3%,-0.6%,4.8%
CCCCN(CCC(=O)O)c1ccc(/C=C/c2ccnc3ccccc23)cc1,/,1.1%,/,-1.2%,/,/
N=c1c2c(-c3ccccc3)c(-c3ccccc3)n(Cc3ccco3)c2ncn1CCCO,4.8%,14.0%[57.1 µM],?,27.8%[57.1 µM],9.5%,?
CC(=O)NC(c1ccc(C(C)C)cc1)c1c(O)ccc2ccccc12 (configuration not stated),12.2%,-0.7%,?,-5.3%,?,-15.1%
Cc1ccc(-c2nc3ccccc3n2C)o1,-11.7%,40.4%,-6.9%,22.4µM*,6.6%,1.4%
CCCc1ccc(-c2cc(C(=O)NCCc3ccc(S(N)(=O)=O)cc3)c3ccccc3n2)cc1,1.2%,13.1%,-2.8%,11.5%,-0.3%,-14.7%
COc1cc(Cl)c(C)cc1NC(=O)CSCc1nc(-c2ccc(OC)c(OC)c2)no1,/,-6.8%,-5.8%,7.1%,25.1%,-4.2%
C/C(Cl)=C\Cn1c(O)c(N=NC(N)=S)c2cc(Br)ccc21,21.9%,-9.3%,8.91µM*,-7.3%,-6.6%,-26.0%
COc1ccccc1-c1cc(C(F)(F)F)nc(S(=O)(=O)CCCC(=O)Nc2cccnc2Cl)n1,-2.8%,58.3%[57.1 µM],?,?,-1.1%,8.91µM*
